The sequences below were run against ARL8B (assay: pooled miR-30 sensor sort-seq; sequence = guide strand). Conditions: shRNA.
Work on TTTCGGGAAGCTTCTATCTTTT yielded a sensor-assay potency score (higher = more potent) of -1.11. TAATTCTAGGATTATAGCCAAG showed a sensor-assay potency score (higher = more potent) of -1.33. Work on TTACCTTTAGTTACCTTCCTCA yielded a sensor-assay potency score (higher = more potent) of 0.244. In the case of TTTCTCTATCCTGAATAGCAGA, the sensor-assay potency score (higher = more potent) was -1.1. With TATCATGTAAACAATAGCATTG the sensor-assay potency score (higher = more potent) was -1.05. In the case of TATCTTCACTGAATTGACCTGA, the sensor-assay potency score (higher = more potent) was 0.755. TTTCCAAGCACTAGCACTGGAA was tested, and the sensor-assay potency score (higher = more potent) was -1.03. Work on TTGAATAGCAGCAAATTTCTCT yielded a sensor-assay potency score (higher = more potent) of 0.213. TAAACAATAGCATTGACTCCTC showed a sensor-assay potency score (higher = more potent) of -0.391. TTTATCTAGAAGATTATGTAGC showed a sensor-assay potency score (higher = more potent) of 0.313. Work on TTTCACGATCTGCAGCATCTAT yielded a sensor-assay potency score (higher = more potent) of -0.778. TGTGATATCTATATTATCCTTT was tested, and the sensor-assay potency score (higher = more potent) was 0.458.

These sequences were tested against ARPC1A in the same assay as above. Conditions: shRNA.
TAACAAACAGAAATGAGTCGTG gave a sensor-assay potency score (higher = more potent) of 0.708. In the case of TTTGGAATATCTAACTTGGAGA, the sensor-assay potency score (higher = more potent) was -0.835. TATAGATGTGCACTTCGTGATT gave a sensor-assay potency score (higher = more potent) of -0.958. ATTTGAAGTCACATGATCCTGC showed a sensor-assay potency score (higher = more potent) of 0.383. For TTTAATGTGCTTGCTCACCCAC, the sensor-assay potency score (higher = more potent) was -0.282. TATTCAAACAAAACCACACGGC gave a sensor-assay potency score (higher = more potent) of -0.11. For TGAAGTCACATGATCCTGCTGC, the sensor-assay potency score (higher = more potent) was 0.622. Work on TTGGCTTCCAAACACCATCTTT yielded a sensor-assay potency score (higher = more potent) of -0.586. In the case of TCTGAGACAAATGACACACTTA, the sensor-assay potency score (higher = more potent) was 0.156. AAATTTGCGACAATCTTGCTTG was tested, and the sensor-assay potency score (higher = more potent) was -0.036. Work on TTGAGTGATGCTATTCTGGTGC yielded a sensor-assay potency score (higher = more potent) of 0.522. TTTTGGAATATCTAACTTGGAG was tested, and the sensor-assay potency score (higher = more potent) was -0.944.
Also: reference of the scale not given here.
